The text below walks through data of the supplement of paper PMC11732987, “Enantioselective OTUD7B fragment discovery through chemoproteomics screening and high-throughput optimisation” (Communications Chemistry, 2025).

Each structure is given as a SMILES string.

Chain of USP14 (P54578 whole entry, the tested form may be a part): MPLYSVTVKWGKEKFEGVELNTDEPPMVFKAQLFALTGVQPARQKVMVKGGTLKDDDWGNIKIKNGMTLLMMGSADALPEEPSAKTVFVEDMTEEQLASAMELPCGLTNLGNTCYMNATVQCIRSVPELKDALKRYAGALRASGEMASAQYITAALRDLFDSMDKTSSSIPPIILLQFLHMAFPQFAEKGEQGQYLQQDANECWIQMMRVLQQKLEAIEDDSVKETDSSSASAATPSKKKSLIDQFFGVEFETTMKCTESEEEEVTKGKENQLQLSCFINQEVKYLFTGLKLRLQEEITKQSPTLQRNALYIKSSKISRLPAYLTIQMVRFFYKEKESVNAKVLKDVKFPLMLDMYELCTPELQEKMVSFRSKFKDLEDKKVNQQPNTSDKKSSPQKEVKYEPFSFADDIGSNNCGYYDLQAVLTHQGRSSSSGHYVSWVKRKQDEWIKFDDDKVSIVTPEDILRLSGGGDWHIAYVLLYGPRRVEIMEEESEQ

This experiment has as its target USP14 (UniProt P54578). Description: log2 ratio of Biotin-Ahx-Ub-VS probe labelling (fragment/DMSO); higher = less target engagement (more negative = stronger competition), active = hit call of the paper (q ≤ 0.05, log2 ratio ≤ -1). As to conditions: compound concentration: 200 uM; treatment time: 3 h. The protocol:
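Competitive ABPP in HEK293T cell lysate. Lysates were treated with each chloroacetamide fragment at 200 µM for 3 h, then with Biotin-Ahx-Ub-VS (0.5 µM, 1 h), NeutrAvidin-enriched and analysed by diaPASEF LC-MS/MS. Protein LFQ was median-normalised; average log2 ratio is fragment/DMSO from an unpaired t-test (n=3 treated, n=44 DMSO). Hits: q ≤ 0.05, log2 ratio ≤ -1, unique peptides ≥ 2.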
As for `Cl.O=C(CCl)N1CCn2ncc(O)c2C1`, the “log2 ratio of Biotin-Ahx-Ub-VS probe labelling” value (“log2 ratio” below) was -0.588 (inactive). Next, `CCC1c2ccsc2CCN1C(=O)CCl` (stereo not given): -0.479 (inactive); `COc1ccccc1C(C)NC(=O)CCl` (stereo not given): -0.458 (inactive).

Consider `Cc1noc(N2CCN(C(=O)CCl)CC2)n1.Cl`, for which the “log2 ratio” value is 0.347 (inactive).

In the case of `O=C(CCl)N1CCC2(CCC(O)CC2)CC1`, the “log2 ratio” value is 0.0657 (inactive). Next, `Cc1cnc2[nH]cc(CCNC(=O)CCl)c2c1`: -0.111 (inactive); `CC(NC(=O)CCl)c1cnn(C2CC2)c1` (stereo not given): -0.778 (inactive); `Cl.O=C(CCl)N1CCc2ncncc2C1`: -0.0964 (inactive). For `N#Cc1ccc(Cl)cc1NC(=O)CCl` the value was -0.283 (inactive); for `Cc1nnc(C(NC(=O)CCl)c2ccccc2)n1C` (stereo not given), 0.163 (inactive). Next, `O=C(CCl)NCCC1=CCCCC1`: 0.0195 (inactive); `O=C(CCl)N1CCC(OCc2ccccc2F)CC1`: 0.0975 (inactive). As to `O=C(CCl)NCC(=O)N1CCCC1`, the “log2 ratio” value was -0.0869 (inactive). For `O=C(CCl)N[C@H]1CCS(=O)(=O)c2ccccc21`, the “log2 ratio” value is -0.0969 (inactive).

On to `NS(=O)(=O)c1ccc(Cl)c(NC(=O)CCl)c1`, for which the “log2 ratio” value is -0.356 (inactive). For `CN(C(=O)CCl)c1nc2ccccc2s1` the value was -0.178 (inactive); for `CCc1c[nH]c(CNC(=O)CCl)n1.Cl`, -0.5 (inactive); for `CC(=O)Nc1ccc(NC(=O)CCl)cc1`, 0.0669 (inactive). For `Cc1nc(CN2CCCN(C(=O)CCl)CC2)no1.Cl` the value was 0.0942 (inactive); for `CCN(C(=O)CCl)C1CCCCC1`, -0.0238 (inactive). As for `O=C(CCl)N1CCCCC12CCOCC2`, the “log2 ratio” value was -0.559 (inactive).

Turning to `O=C(CCl)Nc1cc(Cl)ccc1-n1cncn1`, the “log2 ratio” value was -1.09 (active).

For `O=C(CCl)N1CCN(C(=O)Nc2ccccc2)CC1`, the “log2 ratio” value was 0.127 (inactive). For `Cc1nc(CC2CCN(C(=O)CCl)CC2)no1` the value was -0.561 (inactive). On to `N#Cc1ccccc1N1CCN(C(=O)CCl)CC1`, for which the “log2 ratio” value was -0.673 (inactive). Next, `O=C(CCl)Nc1ccc(F)cc1F`: -0.106 (inactive); `O=C(CCl)NCC1(c2ccccc2)CC1`: 0.0125 (inactive). For `O=C(CCl)NCc1noc(C2CC2)n1` the value was -0.284 (inactive); for `O=C(CCl)N1CCOCCC1c1ccccc1` (stereo not given), -0.111 (inactive); for `Cc1cccnc1NC(=O)C1CCN(C(=O)CCl)CC1.Cl`, -0.377 (inactive). For `Cl.O=C(CCl)N1CCn2cncc2C1` the value was -0.259 (inactive).

With `Cl.O=C(CCl)NC1(c2ncccn2)CCC1`, the “log2 ratio” value is 0.108 (inactive). Regarding `Cl.Cn1ncc2c1CC(NC(=O)CCl)CC2` (stereo not given), the “log2 ratio” value was 0.136 (inactive). Next, `O=C(CCl)NC1CCCCNC1=O` (stereo not given): -0.476 (inactive); `C/C(=C\CNC(=O)CCl)c1cnn(C)c1.Cl`: -0.247 (inactive). Next, `Cc1ncc2c(n1)CCN(C(=O)CCl)C2`: -0.161 (inactive). `Cc1conc1C1CN(C(=O)CCl)C1`: the “log2 ratio” value is -1.12 (active).

As to `Cn1cc(CN(Cc2ccc(Cl)cc2)C(=O)CCl)cn1`, the “log2 ratio” value was -1.03 (active).

For `Cl.O=C(CCl)N1CCC(Cc2nccs2)C1` (stereo not given), the “log2 ratio” value is -0.2 (inactive). For `CC1CCc2onc(CNC(=O)CCl)c2C1` (stereo not given) the value was 0.328 (inactive).
